PRC2 inh – EZH2/PRC2 methyltransferase inhibitors, primary screen, biochemical, DELFIA time-resolved fluorescence, single point | PRC2 H3K27 methylation, DELFIA TRF, 1 h | Histone-lysine N-methyltransferase EZH2 (Homo sapiens), Q15910 | 57,000 tested, 0.35% active | AID 651548, 2012 | inhibition, % at 12.5 µM;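 active means mean inhibition of replicates at least 50% and every single replicate also reaching 50%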;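 further: dimethyl H3K27 on biotinylated H3 21-44 peptide detected by antibody; plate controls were median neutral control wells for no effect and median positive control wells for full effect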
* hit, by the source's call. This excerpt belongs to a sample that is enriched for hits.

SMILES | PRC2 inh
C=C[C@H]1[C@H](O[C@@H]2O[C@H](CO)[C@@H](O)[C@H](O)[C@H]2O)OC=C(C(=O)OC)[C@H]1C[C@@H]1N[C@H](C(=O)O)Cc2c1[nH]c1ccccc21 | 98*
C=C1CCC2C(C)(CO)CCCC2(C)C1CC/C(C)=C/C(=O)O (stereo not given) | 14
CCC1CCc2nc(SCC(=O)Nc3cccc(OC)c3)c(C#N)c(C(F)(F)F)c2C1 (stereo not given) | -23
C[C@H](CO)N1C[C@H](C)[C@H](CN(C)S(C)(=O)=O)Oc2cc(-c3ccc(F)cc3)ccc2S1(=O)=O | -7
COc1cc(C2Oc3c(O)ccc([C@@H]4Oc5cc(O)cc(O)c5C(=O)[C@H]4O)c3C2CO)ccc1O (stereo not given in full) | 17
COc1cc(OC)cc(-c2nnc(SCC(=O)Nc3sc4c(c3C#N)CCCC4)o2)c1 | 68*
CC(=O)N[C@H]1CC[C@@H](CC(=O)NCC2CCCCC2)O[C@@H]1CO | 21
CC(C)CC#Cc1ccc2c(c1)O[C@@H](CN(C)C(=O)C1CCC1)[C@H](C)CN([C@@H](C)CO)S2(=O)=O | -1
C[C@H](CO)N1C[C@H](C)[C@H](CN(C)Cc2ccccc2)Oc2c(NC(=O)C3CCOCC3)cccc2C1=O | -16
COc1ccc(NC(=O)N(C)C[C@H]2OCc3cn(nn3)CCCC(=O)N([C@H](C)CO)C[C@H]2C)cc1 | 3
C[C@H](CO)N1C[C@H](C)[C@H](CN(C)Cc2ccccc2)Oc2cc(C#C[C@@H](C)O)ccc2S1(=O)=O | -1
Cc1ccc(S(=O)(=O)N[C@H]2C=C[C@@H](CC(=O)NC3CCCCC3)O[C@@H]2CO)cc1 | 9

Screening results deposited in PubChem by Broad Institute.
